This passage reports composite z-score results from PubChem BioAssay.

The first assay concerns the target Calmodulin-1 (Homo sapiens) (UniProt P0DP23). In words: small molecules binding calmodulin-1 with EGTA – biochemical, small-molecule microarray, Cy5-labelled CALM1, profiling panel (AID 1111).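 Further: labelled calmodulin applied in Tris saline Tween buffer holding calcium plus EGTA and DTT.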 As to conditions: Cy5-CALM1 binding fluorescence, higher = more signal.
In the case of `COc1cc(C(O)C2C=CC3C(=O)N(c4ccccc4)C(=O)C3N2Nc2ccccc2F)cc(OC)c1OC` (centres undefined), the composite z-score came out at 1.05.

Compound `C=CCN1C(=O)[C@@]2(O[C@@H](CCn3cc([C@H](O)c4ccccc4)nn3)[C@H]([Si](C)(C)c3ccc(OC)cc3)[C@H]2C)c2cc(N3C(=O)c4cccc5cccc3c45)ccc21` came in with a composite z-score of 0.178.

The compound `COC(=O)[C@H](Cc1ccc(O)cc1)N[C@@H](/C=C/C1CC1)[C@H](O)Cc1ccccc1` showed a composite z-score of -0.851.

For the compound `COc1ccc([Si](C)(C)[C@@H]2[C@@H](CC(=O)N3CCC[C@H]3CO)O[C@]3(C(=O)N(Cc4cccc(N5CCCCC5=O)c4)c4ccccc43)[C@H]2C)cc1`, the composite z-score came to 0.336.

Compound `O=C1C[C@@](C(=O)O)(c2ccc([N+](=O)[O-])cc2)[C@@H](c2ccc(CO)cc2)N1C1CCCCC1` showed a composite z-score of 1.2.

With `CCOC(=O)c1cn(C[C@H](Cc2ccccc2)NC(=O)N[C@H](CO)CCc2oc(C(C)=O)c(C(=O)OC)c2C(=O)OC)nn1`, the composite z-score is -0.0815.

For the compound `NCCCCCCNC(=O)[C@@H]1C[C@@H]2C(=O)N3CCC[C@H]3C(=O)N2[C@@H]1c1cccc(OCCO)c1`, the composite z-score is 0.263.

For the compound `COCCOC(=O)N1C(=O)[C@@]2(c3cc(C#CCCO)ccc31)[C@H](C(N)=O)[C@H]1C(=O)O[C@H](c3ccccc3)[C@H](c3ccccc3)N1[C@@H]2c1ccccc1OCCO`, the composite z-score amounted to 1.03.

The target is the same in the next assay. Put plainly: small molecules binding Ca-loaded calmodulin-1 – biochemical, small-molecule microarray, Cy5-labelled CALM1, plus calcium, artefact control for SMM control-protein annotation, profiling panel (AID 1112).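 Further: score merges spot fluorescence with signal to noise from triplicate slides.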 The settings on record: Cy5-CALM1 binding fluorescence, higher = more signal.
Turning to `CC(C)(C)N1CC=CC23O[C@@H]4/C=C\CCCOC(=O)C4[C@H]2C(=O)N(CCCO)[C@@H]3C1=O` (some centres undefined), the composite z-score is -0.275.

Take `Cc1ccc(S[C@]2(C(=O)NCCCN(C)C)CC(=O)N(C3Cc4ccccc4C3)[C@@H]2c2ccc(CO)cc2I)cc1`: the composite z-score was -0.358.

Take `CCOc1cc(C(O)C2C=CC3C(=O)N(c4ccccc4)C(=O)C3N2Nc2ccccc2F)ccc1O` (centres undefined): the composite z-score amounted to 0.479.

In the case of `Cc1ccc(F)cc1S(=O)(=O)N[C@H]1CCN(Cc2ccc(OC(C)C)cc2)C1`, the composite z-score is -1.43.

For `COC(=O)C(CC#Cc1ccc2c(c1)[C@]1(C(=O)N2)[C@H](c2ccc(OCCO)cc2)N2[C@H](c3ccccc3)[C@H](c3ccccc3)OC(=O)[C@H]2[C@@H]1C(=O)N1CCCCCCC1)C(=O)OC`, the composite z-score came to 1.29.

Take `[N-]=[N+]=Nc1ccccc1C[C@]1(C(=O)N2CCOCC2)N=C(c2ccc(OCCCO)cc2)O[C@H]1c1ccccc1N=[N+]=[N-]`: the composite z-score was -0.388.

As to `O=C(NC1CC1)[C@@H]1c2ccccc2C(=O)N(Cc2ccc(OC(F)(F)F)cc2)[C@H]1c1ccc(CO)cc1`, the composite z-score was found to be 1.06.

Consider `CN(C)CCCC[C@@H]1NC(=O)[C@H]2C[C@@H](C(=O)O)[C@@H](c3ccc(O)cc3)N2C1=O`, for which the composite z-score is 1.23.

Regarding `CO[C@H]1O[C@H](CO)[C@@H](OC(=O)Nc2ccccc2)[C@H](OC(=O)Nc2ccccc2)[C@H]1OC(=O)Nc1ccccc1`, the composite z-score was -0.12.

Consider `[N-]=[N+]=NCc1ccccc1[C@@H]1OC(c2ccc(OCCCO)cc2)=N[C@]1(Cc1ccccc1N=[N+]=[N-])C(=O)O`, for which the composite z-score stood at 0.774.

With `CC(C)=CCCC(C)=CC(O)C1C=CC2C(=O)NC(=O)C2N1Nc1ccc(Cl)cc1Cl` (centres undefined), the composite z-score amounted to 0.254.

`CC(C)C(=C=CC[C@H](O)c1ccccc1OCCO)C[C@H](O)c1cc(Cl)cc(Cl)c1O`: the composite z-score worked out at 0.271.

For the compound `COc1ccc(C(=O)Nc2ccc3c(c2)[C@@]2(O[C@H](CCO)[C@@H]([Si](C)(C)c4ccc(OC)cc4)[C@@H]2C)C(=O)N3Cc2ccccc2)cc1`, the composite z-score turned out to be 0.238.

In the case of `CC(C)(C)OC(=O)CC[C@@]1(C(=O)NCCN2CCOCC2)N=C(c2ccc(OCCCO)cc2)O[C@@H]1c1ccccc1CN=[N+]=[N-]`, the composite z-score was -0.0256.

On to `CC(C)C(CO)N1C(=O)[C@@H]2C3C(=O)OCCC/C=C\[C@H]3OC23C=CCN(Cc2ccccc2)C(=O)[C@@H]13` (some centres undefined), for which the composite z-score amounted to 0.574.

`COC(=O)C(CC#Cc1ccc2c(c1)[C@]1(C(=O)N2)[C@H](C(=O)N2CCc3cc(OC)c(OC)cc3C2)[C@H]2C(=O)O[C@H](c3ccccc3)[C@H](c3ccccc3)N2[C@@H]1c1ccccc1OCCO)C(=O)OC`: the composite z-score was -0.509.

For the compound `CC(C)=CCCC=C(C)C(O)C1C=CC2C(=O)N(c3ccccc3)C(=O)C2N1Nc1ccc(C#N)cc1` (centres undefined), the composite z-score is -0.175.

In the case of `C=CCC(OC(C)=O)[C@@H]1[C@@H](N(Cc2cccc3ccccc23)C(=O)Cc2ccc(OC)cc2)c2cc(OCCCO)ccc2N1C(=O)Cc1ccc2ccccc2c1` (some centres undefined), the composite z-score was 0.316.

For `CN1C(=O)C2C=CC(C(O)c3ccc(-c4ccccc4)s3)N(NC(=O)OC(C)(C)C)C2C1=O` (centres undefined), the composite z-score turned out to be 0.902.

Turning to `COC(=O)[C@@]1(Cc2ccccc2)N=C(c2ccc(OCCCO)cc2)O[C@H]1c1ccccc1CN=[N+]=[N-]`, the composite z-score is -0.193.

Consider `COc1ccc([Si](C)(C)[C@H]2[C@H](CC(=O)N3Cc4ccccc4C[C@H]3CO)O[C@@]3(C(=O)N(C)c4ccccc43)[C@@H]2C)cc1`, for which the composite z-score is -1.29.

Regarding `C=CCC(OC(C)=O)[C@@H]1[C@@H](N(Cc2cc3ccccc3o2)C(=O)c2cccc3ccccc23)c2cc(OCCCO)ccc2N1C(=O)c1ccc2ccccc2n1` (some centres undefined), the composite z-score worked out at 0.304.

On to `CCOC(=O)C[C@H]1[C@H](OC(=O)c2ccccc2-c2ccccc2)[C@@H](NC(=O)C2CCCCC2)c2cc(OCCCO)ccc2N1C(=O)c1ccc2ccccc2n1`, for which the composite z-score is -0.24.

In the case of `O=C1C2C=CC(C(O)C3CCCCC3)N(n3cnnc3)C2C(=O)N1Cc1ccccc1` (centres undefined), the composite z-score is -0.195.

As for `C=CCOC(=O)[C@@H]1[C@H]2C(=O)O[C@H](c3ccccc3)[C@H](c3ccccc3)N2[C@H](c2ccc(OCCOC(=O)[C@H]3C[C@H]4C(=O)N[C@@H](CCCCN(C)C)C(=O)N4[C@H]3c3ccc(O)cc3)cc2)[C@@]12C(=O)Nc1ccc(I)cc12`, the composite z-score is -0.972.

Turning to `O=C1C[C@]2(c3ccc([N+](=O)[O-])cc3)C(=O)N(C3CC3)c3cc(CO)ccc3[C@H]2N1C1CCCCC1`, the composite z-score was -0.931.

Turning to `CN(C)CCCNC(=O)[C@@]1(Cc2ccccc2I)c2ccccc2C(=O)N(C2CCCCC2)[C@H]1c1ccc(CO)cc1`, the composite z-score stood at 1.2.

For the compound `C=CCC(OC(C)=O)[C@@H]1[C@@H](N(Cc2cccc3ccccc23)C(=O)c2ccc(-c3ccccc3)cc2)c2cc(OCCCO)ccc2N1C(=O)Cc1ccc2ccccc2c1` (some centres undefined), the composite z-score came to 0.912.

As to `COc1cc(C(O)C2C=CC3C(=O)N(c4ccccc4)C(=O)C3N2Nc2ccccc2F)cc(OC)c1OC` (centres undefined), the composite z-score is -0.383.

In the case of `C=CCN1C(=O)[C@@]2(O[C@@H](CCn3cc([C@H](O)c4ccccc4)nn3)[C@H]([Si](C)(C)c3ccc(OC)cc3)[C@H]2C)c2cc(N3C(=O)c4cccc5cccc3c45)ccc21`, the composite z-score is 0.872.

Regarding `COC(=O)[C@H](Cc1ccc(O)cc1)N[C@@H](/C=C/C1CC1)[C@H](O)Cc1ccccc1`, the composite z-score was -0.929.

Turning to `COc1ccc([Si](C)(C)[C@@H]2[C@@H](CC(=O)N3CCC[C@H]3CO)O[C@]3(C(=O)N(Cc4cccc(N5CCCCC5=O)c4)c4ccccc43)[C@H]2C)cc1`, the composite z-score was 0.0654.

`O=C1C[C@@](C(=O)O)(c2ccc([N+](=O)[O-])cc2)[C@@H](c2ccc(CO)cc2)N1C1CCCCC1`: the composite z-score stood at 0.161.

As for `CCOC(=O)c1cn(C[C@H](Cc2ccccc2)NC(=O)N[C@H](CO)CCc2oc(C(C)=O)c(C(=O)OC)c2C(=O)OC)nn1`, the composite z-score was -0.471.

In the case of `NCCCCCCNC(=O)[C@@H]1C[C@@H]2C(=O)N3CCC[C@H]3C(=O)N2[C@@H]1c1cccc(OCCO)c1`, the composite z-score is -0.334.

`COCCOC(=O)N1C(=O)[C@@]2(c3cc(C#CCCO)ccc31)[C@H](C(N)=O)[C@H]1C(=O)O[C@H](c3ccccc3)[C@H](c3ccccc3)N1[C@@H]2c1ccccc1OCCO`: the composite z-score is 0.114.
